Experimental findings from PubChem BioAssay (Tox21) are described below.

Several values for one entry are separate records, joined by “and”; a condition that tells them apart may be missing. Equal values may be shown once. Results filed as inconclusive are left out. A call without a number means that no potency is given here. Activity calls are given as the source filed them. Calls follow the shape of the dose curve; as a rule, active = well fitted curve in the direction sought with a large enough effect in the repeat runs; inconclusive = weak or mixed curves; inactive = no such curve, though single readings can be large; an effect the other way counts as inactive or inconclusive.
Potency is read from the fitted curve at half-maximal effect.

Sequence of Nuclear receptor subfamily 1 group I member 3 (Homo sapiens) (Q14994 whole entry, looked up): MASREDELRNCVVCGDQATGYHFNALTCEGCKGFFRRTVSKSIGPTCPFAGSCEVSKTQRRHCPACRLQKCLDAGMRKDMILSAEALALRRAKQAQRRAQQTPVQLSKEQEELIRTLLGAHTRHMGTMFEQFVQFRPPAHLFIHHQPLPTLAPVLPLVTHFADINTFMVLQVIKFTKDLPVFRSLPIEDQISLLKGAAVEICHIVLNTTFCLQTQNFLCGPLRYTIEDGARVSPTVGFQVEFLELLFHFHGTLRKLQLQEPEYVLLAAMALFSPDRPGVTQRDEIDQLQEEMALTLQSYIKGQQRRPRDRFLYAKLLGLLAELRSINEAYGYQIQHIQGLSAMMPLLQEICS

System in the first test: not listed separately
Nature of the test: qHTS assay to identify small molecule antagonists of the constitutive androstane receptor (CAR) signaling pathway - cell viability counter screen (AID 1224837). Also: nearly all actives have a fitted effect of over 45% in size. The conditions noted are these: HepG2-CYP2B6-hCAR viability, CellTiter-Fluor, 23 h, co-treated with 50 nM CITCO; series mostly up to 92.4 µM; activity change, negative = cytotoxicity: at the top concentration. The method in brief:
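HepG2-CYP2B6-hCAR cells, 2500/well, 4 hr pre-incubation; compound titration, 15 conc.; CITCO 50 nM final; 23 hr, 37 C/5% CO2; CellTiter-Fluor, fluorescence intensity.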
Regarding `OC[C@H]1O[C@@H]2O[C@H]3[C@H](O)[C@@H](O)[C@@H](O[C@H]4[C@H](O)[C@@H](O)[C@@H](O[C@H]5[C@H](O)[C@@H](O)[C@@H](O[C@H]6[C@H](O)[C@@H](O)[C@@H](O[C@H]7[C@H](O)[C@@H](O)[C@@H](O[C@H]8[C@H](O)[C@@H](O)[C@@H](O[C@H]1[C@H](O)[C@H]2O)O[C@@H]8CO)O[C@@H]7CO)O[C@@H]6CO)O[C@@H]5CO)O[C@@H]4CO)O[C@@H]3CO`, the Potency entry is “inactive”.
For the compound `CCCCC(CC)COCC1CO1` (stereo not given), the Potency entry is “inactive”.
In the case of `Cc1cccc(C(=O)O)c1`, the Potency entry is “inactive”.
`O=[N+]([O-])c1ccc2c(c1)Cc1ccccc1-2`: the Potency result is “inactive”.
Take `CCCCC/C=C/C=C/C=O`: the Potency result is “inactive”.
Take `O=c1oc(=O)c2cc3c(=O)oc(=O)c3cc12`: the Potency entry was “inactive”.
Consider `Cc1c(OCC(F)(F)F)ccnc1CS(=O)c1nc2ccccc2[nH]1` (stereo not given), for which the Potency entry was “inactive”.
On to `CCC(C)c1ccccc1O` (stereo not given), for which the Potency result is “inactive”.
With `Nc1ncn([C@@H]2O[C@H](CO)[C@@H](O)[C@H]2O)c(=O)n1`, the Potency was 4.86 µM (active).
Consider `CC(C)OC(=O)C(C)(C)Oc1ccc(C(=O)c2ccc(Cl)cc2)cc1`, for which the Potency entry was “inactive”.
As to `Cc1ccc2c(n1)Oc1ccc(C(C)C(=O)OCC(=O)N(C)C)cc1C2` (stereo not given), the Potency result is “inactive”.
Take `Brc1cc(Oc2cc(Br)c(Br)c(Br)c2Br)c(Br)c(Br)c1Br`: the Potency entry was “inactive”.
As to `CCCCOCCOCCOCCO`, the Potency entry was “inactive”.
On the same count and under the same terms, in the case of `CCCCC(CC)COP(=O)(OCC(CC)CCCC)OCC(CC)CCCC` (stereo not given) it was “inactive”.
For `CCOC(=O)C(C#N)=C(c1ccccc1)c1ccccc1`, the Potency entry was “inactive”.
`CC(C(=O)O)c1cccc(C(=O)c2ccccc2)c1` (stereo not given): the Potency result was “inactive”.
The same measure, in the same setting: in the case of `CCC(C)CO` (stereo not given) it was “inactive”.
Still for that read-out and setting: to `O=C1OC2(c3cc(Br)c(O)c(Br)c3Oc3c2cc(Br)c(O)c3Br)c2c(Cl)c(Cl)c(Cl)c(Cl)c21` belongs 19.4 µM (active) and 33.1 µM (active); to `CC(CCC(=O)O)(c1ccc(O)cc1)c1ccc(O)cc1`, “inactive”; to `C[C@]12CC[C@H]3[C@@H](CCC4=CC(=O)CC[C@@]43C)[C@@H]1CC[C@@H]2C(=O)CO`, “inactive”.
For `Nc1ncnc2nc[nH]c12`, the Potency entry is “inactive”.
Same read-out and setting: to `CC(C)OB(OC(C)C)OC(C)C` belongs “inactive”; to `C#C[C@]1(O)CC[C@H]2[C@@H]3CCc4cc(OC)ccc4[C@H]3CC[C@@]21C`, “inactive”.
On to `Clc1nc(Cl)c(Cl)c(Cl)c1Cl`, for which the Potency result is “inactive”.
On the same count and under the same terms, to `CCCC(=O)O` belongs “inactive”; to `c1cc(-c2ccncc2)ccn1`, “inactive”; to `C=C(C)C(=O)OCCOC(=O)C(=C)C`, “inactive”.
On to `O=C(c1ccccc1)c1ccccc1O`, for which the Potency result is “inactive”.
Take `CCCCC(CC)COC(=O)c1ccc(N(C)C)cc1` (stereo not given): the Potency result is “inactive”.
In the case of `CC1=CC2C3CC(C=C3C)C2C1` (stereo not given), the Potency entry was “inactive”.
On to `COC(=O)C1=C(C)NC(C)=C(C(=O)OCCN(C)Cc2ccccc2)C1c1cccc([N+](=O)[O-])c1` (stereo not given), for which the Potency was 43 µM (active) and 23.7 µM (active).
For `CC(=O)Oc1ccccc1C(=O)Nc1ncc([N+](=O)[O-])s1`, the Potency is 24.8 µM (active) and 23.7 µM (active).
For the compound `c1ccc2cc(Nc3ccc(Nc4ccc5ccccc5c4)cc3)ccc2c1`, the Potency result was “inactive”.
On to `CCCCc1oc2ccccc2c1C(=O)c1cc(I)c(OCCN(CC)CC)c(I)c1`, for which the Potency was 43.6 µM (active).
With `Cc1ccc(C)c(O)c1C`, the Potency result is “inactive”.
Turning to `CC(C)Oc1ccc2c(=O)c(-c3ccccc3)coc2c1`, the Potency result is “inactive”.
As for `OC(CCl)CCl`, the Potency result is “inactive”.
`O=C(/C=C/c1ccccc1)OCc1ccccc1`: the Potency entry was “inactive”.

In a further test the target is Nuclear receptor subfamily 1 group I member 3 (Homo sapiens) (UniProt Q14994). The experiment in a line: qHTS assay to identify small molecule antagonists of the constitutive androstane receptor (CAR) signaling pathway (AID 1224838).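 Also: HepG2 cells stably expressing hCAR with CYP2B6 luciferase reporter stimulated by CITCO; nearly all actives have a fitted effect of over 40% in size.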 The conditions noted are these: HepG2-CYP2B6-hCAR luciferase, CITCO-stimulated, 24 h; series mostly up to 92.4 µM; activity, negative = inhibition: at the top concentration. In outline:
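HepG2-CYP2B6-hCAR cells; 4 h pre-incubation; cpd (15 conc) + CITCO 50 nM final; 24 h, 37 C/5% CO2; ONE-Glo, luminescence.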
Regarding `OC[C@H]1O[C@@H]2O[C@H]3[C@H](O)[C@@H](O)[C@@H](O[C@H]4[C@H](O)[C@@H](O)[C@@H](O[C@H]5[C@H](O)[C@@H](O)[C@@H](O[C@H]6[C@H](O)[C@@H](O)[C@@H](O[C@H]7[C@H](O)[C@@H](O)[C@@H](O[C@H]8[C@H](O)[C@@H](O)[C@@H](O[C@H]1[C@H](O)[C@H]2O)O[C@@H]8CO)O[C@@H]7CO)O[C@@H]6CO)O[C@@H]5CO)O[C@@H]4CO)O[C@@H]3CO`, the Potency result was “inactive”.
For `CCCCC(CC)COCC1CO1` (stereo not given), the Potency result was “inactive”.
For the compound `Cc1cccc(C(=O)O)c1`, the Potency entry is “inactive”.
Same read-out and setting: to `O=[N+]([O-])c1ccc2c(c1)Cc1ccccc1-2` belongs “inactive”.
On to `CCCCC/C=C/C=C/C=O`, for which the Potency entry was “inactive”.
`O=c1oc(=O)c2cc3c(=O)oc(=O)c3cc12`: the Potency entry was “inactive”.
Same read-out and setting: in the case of `Cc1c(OCC(F)(F)F)ccnc1CS(=O)c1nc2ccccc2[nH]1` (stereo not given) it was “inactive”; in that of `CCC(C)c1ccccc1O` (stereo not given), “inactive”.
Consider `Nc1ncn([C@@H]2O[C@H](CO)[C@@H](O)[C@H]2O)c(=O)n1`, for which the “activity, negative = inhibition” value is 1.85% [at 42.5 µM] (inactive).
For `CC(C)OC(=O)C(C)(C)Oc1ccc(C(=O)c2ccc(Cl)cc2)cc1`, the Potency entry was “inactive”.
For `Cc1ccc2c(n1)Oc1ccc(C(C)C(=O)OCC(=O)N(C)C)cc1C2` (stereo not given), the Potency entry is “inactive”.
Turning to `Brc1cc(Oc2cc(Br)c(Br)c(Br)c2Br)c(Br)c(Br)c1Br`, the Potency entry is “inactive”.
With `CCCCOCCOCCOCCO`, the Potency result was “inactive”.
The same measure, in the same setting: in the case of `CCCCC(CC)COP(=O)(OCC(CC)CCCC)OCC(CC)CCCC` (stereo not given) it was “inactive”; in that of `CCOC(=O)C(C#N)=C(c1ccccc1)c1ccccc1`, “inactive”; in that of `CCC(C)CO` (stereo not given), “inactive”.
In the case of `O=C1OC2(c3cc(Br)c(O)c(Br)c3Oc3c2cc(Br)c(O)c3Br)c2c(Cl)c(Cl)c(Cl)c(Cl)c21`, the “activity, negative = inhibition” value was 1.13% [at 42.5 µM] (inactive).
As to `CC(CCC(=O)O)(c1ccc(O)cc1)c1ccc(O)cc1`, the Potency result was “inactive”.
As to `C[C@]12CC[C@H]3[C@@H](CCC4=CC(=O)CC[C@@]43C)[C@@H]1CC[C@@H]2C(=O)CO`, the “activity, negative = inhibition” value was -10.1% [at 42.5 µM] (inactive).
In the case of `Nc1ncnc2nc[nH]c12`, the Potency result was “inactive”.
Consider `CC(C)OB(OC(C)C)OC(C)C`, for which the Potency result is “inactive”.
As for `C#C[C@]1(O)CC[C@H]2[C@@H]3CCc4cc(OC)ccc4[C@H]3CC[C@@]21C`, the Potency result is “inactive”.
In the case of `Clc1nc(Cl)c(Cl)c(Cl)c1Cl`, the Potency result was “inactive”.
`CCCC(=O)O`: the Potency result is “inactive”.
Take `c1cc(-c2ccncc2)ccn1`: the Potency result is “inactive”.
Take `C=C(C)C(=O)OCCOC(=O)C(=C)C`: the Potency entry is “inactive”.
`O=C(c1ccccc1)c1ccccc1O`: the Potency result is “inactive”.
On to `CCCCC(CC)COC(=O)c1ccc(N(C)C)cc1` (stereo not given), for which the Potency entry is “inactive”.
On to `CC1=CC2C3CC(C=C3C)C2C1` (stereo not given), for which the Potency entry is “inactive”.
Consider `COC(=O)C1=C(C)NC(C)=C(C(=O)OCCN(C)Cc2ccccc2)C1c1cccc([N+](=O)[O-])c1` (stereo not given), for which the “activity, negative = inhibition” value was 87.7% [at 42.5 µM] (inactive).
As to `CC(=O)Oc1ccccc1C(=O)Nc1ncc([N+](=O)[O-])s1`, the Potency entry was “inactive”.
Still for that read-out and setting: to `c1ccc2cc(Nc3ccc(Nc4ccc5ccccc5c4)cc3)ccc2c1` belongs “inactive”.
For the compound `Cc1ccc(C)c(O)c1C`, the Potency entry is “inactive”.
Regarding `CC(C)Oc1ccc2c(=O)c(-c3ccccc3)coc2c1`, the Potency result is “inactive”.
Turning to `OC(CCl)CCl`, the Potency result was “inactive”.
On the same count and under the same terms, in the case of `Cn1cnc([N+](=O)[O-])c1Sc1ncnc2nc[nH]c12` it was 4.83 µM (active) and 11.9 µM (active); in that of `O=C(/C=C/c1ccccc1)OCc1ccccc1`, “inactive”.
